Experimental data published in PubChem BioAssay AID1823 (The Scripps Research Institute Molecular Screening Center, 2009).
In all, about 16,000 compounds went through this assay and about 70 (0.4%) were called active. The sample holds actives, similar compounds and a random draw of the others, so the mix is not that of the screen. A number with no mark means an inactive call. Rule as the data show it: active = inhibition above about 75%; inactive = the rest.

Assay: counter-screen for Nox1 inhibitors: inhibitors of luminol chemiluminescence (AID 1823)
Conditions: HRP/luminol/H2O2 chemiluminescence counterscreen; at 6.7 µM; stronger effect = higher value

**Q.** Which inhibition does the source give for `Cc1oc(-c2ccc(Cl)cc2)cc1C(=O)N1CCOCC1` here?
**A.** -4.96%

**Q.** With `COc1ccc2c(OC(C)=O)coc2c1` as the molecule, how does the inhibition read?
**A.** -1.52%

**Q.** For `Cc1nc(C(F)(F)F)ccc1C(=O)NC1CCCc2ccccc21` (stereo not given), which inhibition is on record?
**A.** 3.59%

**Q.** With `Cc1onc(-c2ccccc2Cl)c1NC(=O)N1c2ccc(F)cc2CCC1C` (stereo not given) as the molecule, how does the inhibition read?
**A.** 8.92%

**Q.** Which inhibition does the source give for `N/C(Cc1cccs1)=N\OC(=O)c1ccccc1` here?
**A.** -0.54%

**Q.** With `c1ccc(-c2nsc(N3CCNCC3)n2)cc1` as the molecule, how does the inhibition read?
**A.** -5%

**Q.** Which inhibition does the source give for `O=c1c2cc(-c3ccccc3)sc2nc2n1N=C(c1cccs1)CS2` here?
**A.** -0.02%

**Q.** With `Cc1cc(C2=CSC3=NCCN23)ccc1Cl` as the molecule, how does the inhibition read?
**A.** 36.3%

**Q.** For `CCCS(=O)(=O)c1csc(C(=O)OC)c1N/N=C/c1cccs1`, which inhibition is on record?
**A.** 1.56%

**Q.** Which inhibition does the source give for `CCOC(=O)c1c(NC(=S)NC)sc2c1CCCC2` here?
**A.** 97.7% (active)

**Q.** For `O=C1c2ccccc2C(=O)N1CCCN1CCN(Cc2c(F)cccc2Cl)CC1`, which inhibition is on record?
**A.** -3.51%

**Q.** Which inhibition does the source give for `O=C(O)CC(CC(=O)N1CCOCC1)c1ccccc1` (stereo not given) here?
**A.** -4.82%

**Q.** For `CSc1nc(-n2nc(C)cc2C)nc(-c2ccco2)c1C#N`, which inhibition is on record?
**A.** 1.13%

**Q.** Which inhibition does the source give for `COCCCN/C(SCc1c(F)cccc1Cl)=C(\C#N)C(N)=O` here?
**A.** 1.37%

**Q.** For `CN(Cc1nnc(-c2ccc3ccccc3c2)o1)c1nnc(C(F)(F)F)s1`, which inhibition is on record?
**A.** -4.66%

**Q.** For `Cn1ncc(Br)c1NC(=O)C(C)(C)C`, which inhibition is on record?
**A.** 4.37%

**Q.** For `Cc1c(S(=O)(=O)c2ccc(Cl)cc2)csc1C(=O)Nc1ccc2c(c1)OCCO2`, which inhibition is on record?
**A.** 0.51%

**Q.** Which inhibition does the source give for `COc1ccc(OC(=O)/C=C/c2sc3ccccc3c2C)cc1` here?
**A.** -0.97%

**Q.** For `CCOC(=O)O/N=C(\N)c1ccc(Cl)cc1`, which inhibition is on record?
**A.** -3.37%

**Q.** Which inhibition does the source give for `CCc1ccc(S(=O)(=O)Nc2ccc(C)c(NS(C)(=O)=O)c2)cc1` here?
**A.** 6.77%

**Q.** For `CSc1nnc(SC)n1CCNC(=O)Nc1cccc(Cl)c1`, which inhibition is on record?
**A.** 3.79%

**Q.** Which inhibition does the source give for `O=C(CSC(=S)N1CCCCC1)c1c(F)cccc1F` here?
**A.** 26.8%

**Q.** Which inhibition does the source give for `O=C(/C=C/c1cccc2ccccc12)N1CCCCC1` here?
**A.** 2.1%

**Q.** Which inhibition does the source give for `COc1cccc2c1c(NS(=O)(=O)c1cn(C)cn1)nn2C` here?
**A.** -21.4%

**Q.** Which inhibition does the source give for `CC(C)S(=O)(=O)/C(C#N)=C/NN1CCOCC1` here?
**A.** 41%

**Q.** For `CCOC(=O)NC(=O)/C(=C/NC(C)C)C(=O)OCC`, which inhibition is on record?
**A.** 2.4%

**Q.** For `C/C(=N\NC(N)=S)c1ccncc1`, which inhibition is on record?
**A.** 15%

**Q.** With `O=C(NNC(=S)Nc1ccccc1Cl)c1ccc(OC(F)(F)F)cc1` as the molecule, how does the inhibition read?
**A.** 2.9%

**Q.** Which inhibition does the source give for `O=[N+]([O-])c1ccc2c(c1)CCN2S(=O)(=O)c1ccccc1` here?
**A.** -4.92%

**Q.** For `CCOC(=O)NC(=O)/C(=C/NCc1cccs1)C(=O)OCC`, which inhibition is on record?
**A.** 1.42%

**Q.** With `Cc1cc(C)nc(NC(=S)c2ccc(NC(=O)/C=C/C(=O)O)cc2)n1` as the molecule, how does the inhibition read?
**A.** -2.67%

**Q.** Which inhibition does the source give for `CCCN(CCC)S(=O)(=O)c1ccc(C(=O)Oc2c(C)cccc2OC)cc1` here?
**A.** -5.62%

**Q.** For `Cn1cccc1-c1n[nH]c(=S)n1-c1ccc(Cl)cc1Cl`, which inhibition is on record?
**A.** 2.46%

**Q.** For `Cc1cc(/C(N)=N/OC(=O)c2cccs2)c(-c2ccccc2)o1`, which inhibition is on record?
**A.** -4.79%

**Q.** For `CC(C)(C)NC(=O)[C@@H]1C[C@@H]2CCCC[C@@H]2CN1C(=O)c1ccno1`, which inhibition is on record?
**A.** -0.12%

**Q.** For `O=C(Nc1ccc2c(c1)OCCO2)c1cnccn1`, which inhibition is on record?
**A.** 1.1%

**Q.** With `COc1cccc(NC(=S)NNC(=S)NC2CC3CCC2C3)c1` (stereo not given) as the molecule, how does the inhibition read?
**A.** 5.57%

**Q.** With `CC(C)(C)C(=O)NNC(=O)c1ccc(Oc2ccc(C3SCCS3)cc2)o1` as the molecule, how does the inhibition read?
**A.** -19.4%

**Q.** With `CC(C)[C@H]1COC(c2cccc(C3=N[C@@H](C(C)C)CO3)n2)=N1` as the molecule, how does the inhibition read?
**A.** -2.9%

**Q.** Which inhibition does the source give for `CC(C)NC(=O)NNc1c(Cl)cncc1Cl` here?
**A.** -1.24%

**Q.** With `CC1=NOC(=O)/C1=C\c1ccccc1` as the molecule, how does the inhibition read?
**A.** 3.43%

**Q.** With `O=C(Cn1nnc2ccccc21)NCCSCc1ccco1` as the molecule, how does the inhibition read?
**A.** -2.68%

**Q.** With `CSc1cccc(NC(=O)C(=O)NCCc2ccccn2)c1` as the molecule, how does the inhibition read?
**A.** 3.62%

**Q.** For `O=C(O)CCc1cccnc1`, which inhibition is on record?
**A.** -4.95%

**Q.** Which inhibition does the source give for `CC(C)(C)c1ccc(NC(=O)c2ccco2)c(NC(=O)C(Cl)(Cl)Cl)c1` here?
**A.** -4.94%

**Q.** Which inhibition does the source give for `O=C(NCc1cccnc1)Nc1cccc(NC(=O)NCc2cccnc2)c1F` here?
**A.** 1.8%

**Q.** With `Cc1cc(C)nc(N/C=C(\C#N)S(=O)(=O)c2ccc(Cl)cc2)n1` as the molecule, how does the inhibition read?
**A.** 2.84%

**Q.** Which inhibition does the source give for `O=C(Nc1ccc(I)cc1Cl)C(=S)NCc1cccs1` here?
**A.** -1.16%

**Q.** For `Cc1ccc(S(=O)(=O)NNC(=O)c2ccccc2N)cc1`, which inhibition is on record?
**A.** 37.9%

**Q.** For `O=C(O)CC1(CC(=O)Nc2ccc(N3CCCCC3)cc2)CCCCC1`, which inhibition is on record?
**A.** -6.38%

**Q.** For `NC(=O)c1sccc1Br`, which inhibition is on record?
**A.** -1.3%

**Q.** Which inhibition does the source give for `Cc1ccc(N=C2SC3(CC3)C(=O)N2c2ccc(C)cc2)cc1` here?
**A.** -0.15%

**Q.** For `COC(=O)c1sc(S(C)=O)c(-c2ccon2)c1C` (stereo not given), which inhibition is on record?
**A.** 0.42%

**Q.** With `N#Cc1ccc(-c2csc(COc3ccccc3Cl)n2)cc1` as the molecule, how does the inhibition read?
**A.** -1.21%

**Q.** With `CSc1sc(C(N)=O)cc1C#N` as the molecule, how does the inhibition read?
**A.** -6.88%

**Q.** For `CCOC(=O)C(NC(=O)c1ccco1)(Nc1cc(C)ccn1)C(F)(F)F` (stereo not given), which inhibition is on record?
**A.** -2.71%

**Q.** Which inhibition does the source give for `O=C(O)C1CC2CC1CCC2O` (stereo not given) here?
**A.** -5.03%

**Q.** Which inhibition does the source give for `CC(C)CC(F)Cc1cnc(=O)[nH]c1` (stereo not given) here?
**A.** -1.51%

**Q.** For `CC(C)N(C(=O)c1ccc(-c2ccccc2F)cc1)C(C)C`, which inhibition is on record?
**A.** -5.07%

**Q.** With `c1ccc2c(c1)NC(C1Nc3ccccc3O1)O2` (stereo not given) as the molecule, how does the inhibition read?
**A.** 8.91%

**Q.** Which inhibition does the source give for `CCOC(=O)c1c(C)csc1NC(=O)CC(=O)C(F)(F)F` here?
**A.** -0.11%

**Q.** For `Cc1noc(C)c1C(=O)N1CCOCC1`, which inhibition is on record?
**A.** -1.15%

**Q.** Which inhibition does the source give for `CC(=O)NC12CC3(C)CC(C)(CC(C)(C3)C1)C2` here?
**A.** 2.16%

**Q.** With `COc1ccc(Cc2nc(C(C)(C)C)cs2)cc1` as the molecule, how does the inhibition read?
**A.** -2.22%

**Q.** For `N#Cc1ccc(Oc2ccc(Cl)cc2)c([N+](=O)[O-])c1`, which inhibition is on record?
**A.** -1.59%
